The values below come from PubChem BioAssay (NCI).

The structures appear in SMILES notation. Compounds without any hit were thinned out: in the full panel of roughly 83,000, 20% have a hit.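 Treatment: one concentration, 48 hours, 96-well format. Scoring: percent growth, with anything below 10 considered active.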 Values without a mark were called inactive. The source made the active and inactive calls.

In the assay the test system is SR leukemia. As to the kind of experiment: NCI-60 one-dose screen, 48 h (100 = growth as untreated, 0 = no growth, -100 = all killed). The conditions noted are these: 10 µM unless noted. The method, then:
Growth inhibition of the SR human tumor cell line is measured as a screen for anti-cancer activity. Cells are grown in 96 well plates and exposed to the test compound for 48 hours. Compounds are tested at a single concentration, which is 10^-5 M for most compounds. The reported endpoint is percent growth (GI% or GIPRCNT), where numbers from 0 - 100% represent growth inhibition, and numbers from -100% - 0 represent cell death. For example, a value of 40 represents 60% growth inhibition. A value of 0 means no net growth occurred over the course of the experiment. A value of -40 indicates 40% of cells at the beginning of the experiment died by the end of the experiment. A value of -100 means all cells are dead at the end of the experiment.
NCI-60 Human Tumor Cell Lines Screen was performed using the standard one-dose NCI protocol, which is described in more detail at https://dtp.cancer.gov/discovery_development/nci-60/default.htm.
Compounds with GIPRCNT values below 10 were considered active. Activity score was based on GIPRCNT using the following formula: […]
Score is 0 for GIPRCNT values of 100 or above, 50 for GIPRCNT values of 0, and 100 for GIPRCNT values of -100.
On to `COC(c1ccc2ccccc2c1)C(C)C(F)F` (stereo not given), for which the growth was 92%. Take `Nc1c(C(=O)O)cc(Cl)cc1[N+](=O)[O-]`: the growth was 109%. Regarding `CCn1cc(C(=O)N/N=C/c2ccc(Br)cc2)c(=O)c2cc(F)c(N3CCNC(C)C3)c(F)c21` (stereo not given), the growth is 4.35% (active). As for `Cn1ccnc1C(=O)/C=C/c1ccc(C(=O)Nc2ccc(F)cc2)cc1`, the growth was 2.09% (active).

Regarding `N#Cc1c(N2CCOCC2)nc(=S)[nH]c1-c1ccccc1`, the growth was 53.1%. Turning to `CCC(C)Nc1ccc(NC(C)CC)cc1` (stereo not given), the growth was 76.1%.

For `Cc1c2cc[nH]c(=O)c2c(C)c2c1[nH]c1ccc(OC(=O)c3ccccc3)cc12`, the growth was 4.29% (active). For the compound `COc1ccc2nc(SCC(=O)Nc3ccccc3C)[nH]c2c1`, the growth is 89.5%.

For `Cc1cccc(N2CCN(C(=S)c3ccc4c(c3)OCO4)CC2)c1`, the growth was 16.9%.

Consider `CCn1cc(CNc2ccc(C(=O)Nc3cc4cc(OC)c(OC)cc4c(C)n3)cc2)c(C)n1`, for which the growth is 32.8%. `CN1CCN(CCOc2ccc(-c3cnc4c(-c5ccc(C(F)(F)F)cc5)cnn4c3)cc2)CC1`: the growth was -8.03% (active). The figure for `O=C(O)C1CN(c2cccc(Cl)c2)N(c2cccc(Cl)c2)C1=O` (stereo not given) is 85%; for `O=C(N/N=C/c1ccc(Cl)cc1Cl)c1ccc2nc(-c3ccc(Cl)cc3)[nH]c2c1` it is -24.2% (active); for `Cn1ncc2ccc(-c3nc(-c4ccccc4)[nH]c3-c3n[nH]c(=O)n3C3CC3)cc21` it is 82.9%. On to `O=C(/C=C/c1ccccc1)Nc1ncc(Cc2ccccc2)s1`, for which the growth is 15.3%. Turning to `CCCCc1oc2ccccc2c1C(=O)c1ccc(O)cc1`, the growth is 31%. The figure for `COc1ccc(-c2cc(C(=O)N3N=C(c4ccc(N)cc4)CC3c3ccccc3)c3ccccc3n2)cc1` (stereo not given) is 22.6%. Regarding `O=C(Nc1nc(C(=O)N2CCN(C(c3ccccc3)c3ccccc3)CC2)cs1)c1ccc(NC2CCCCC2)c([N+](=O)[O-])c1`, the growth is 90.2%. For the compound `c1ccc(CCc2ccccc2-c2cc(-c3ccccc3)on2)cc1`, the growth is 75.7%. With `C[C@H]1[C@H](C)CC[C@]2(C(=O)O)CC[C@]3(C)C(=CC[C@@H]4[C@@]5(C)C[C@@H](Cc6cn([C@@H]7O[C@H](CO)[C@@H](O)[C@H](O)[C@H]7O)nn6)[C@H](O)C(C)(C)[C@@H]5CC[C@]43C)[C@H]12`, the growth was 105%. For `O=C(Nc1ccccc1)c1sc(-c2ccccc2)cc1O`, the growth is 70.4%. In the case of `CCCCCCNc1nc(NCCCCCC)c2[nH]c(NCCCCCC)nc2n1`, the growth is -33.4% (active). In the case of `CNC(=O)c1c(NC(=O)c2ccc(C(C)(C)C)cc2)sc2c(CN(C)C)c(O)ccc12`, the growth was 3.65% (active). On to `S=c1[nH]c2cc(Cl)ccc2o1`, for which the growth was 48.5%.

Regarding `COc1ccc(C2C(C#N)=C(N)Oc3c2sc2c(Br)cccc32)cc1` (stereo not given), the growth was 8.82% (active). In the case of `COC(=O)C1=Nc2ccc(F)cc2/C1=C\c1sc(Nc2ccc(O)cc2)nc1O`, the growth is 24.2%.

Regarding `CCOC(=O)c1c(-c2ccccc2)n2c(=O)cc(C)c3c(O)c(O)cc1c32`, the growth is 22.4%. For `COc1ccc(C2=C/C(=C\c3ccc(Cl)cc3)C(=O)N2/N=C/c2ccc(Cl)cc2)cc1`, the growth is 88.3%.

Take `CC(CN)[C@@H]1CC[C@]2(CO)CC[C@]3(C)[C@H](CC[C@@H]4[C@@]5(C)CCC(N)C(C)(C)[C@@H]5CC[C@]43C)[C@@H]12` (stereo not given in full): the growth was -46.4% (active).

Turning to `COc1ccc(OC)c(-c2cn3nc(-c4c[nH]c5ccc(Br)cc45)sc3n2)c1`, the growth is 22.1%. With `CCCCn1sc(=O)n(Cc2ccc(CNC(=O)OCc3ccc4c(Cl)cc(Cl)c(O)c4n3)cc2)c1=O`, the growth is 65.6%. Turning to `Cc1nc2ccccc2c(/C=C/c2ccc(C(F)(F)F)cc2)c1C(=O)/C=C/c1ccccc1`, the growth is 8.57% (active). With `Cc1ncc(C(=O)Nc2ccc(CN3CCN(C)CC3)c(C(F)(F)F)c2)cc1C#Cc1cnc(N)c2ccncc12`, the growth was -41% (active). Take `NC(CSC(c1ccccc1)(c1ccccc1)c1ccc2c(c1)OCO2)C(=O)O` (stereo not given): the growth is 5.57% (active). The result for `COc1ccc(Cc2cnc(NC(=O)c3sc4ccccc4c3Cl)s2)cc1` reads 9.94% (active); that for `CN(C)c1ccc(/C=C/C(=O)c2ccccc2)cc1`, 25.1%; that for `Cc1ccc(C(=O)c2ccc(CC(=O)N/N=C/c3ccc(O)cc3O)n2C)cc1`, 17.3%. `O=C(CCC(=O)c1nc2ncccc2[nH]1)NN1C(=O)CSC1c1ccc(Cl)cc1` (stereo not given): the growth is 55.9%. Turning to `COc1cccc(NC(=O)c2cccc(C3CCc4c(cc(OC)c(OC)c4OC)O3)c2)c1` (stereo not given), the growth was 35.7%. The result for `O=c1nc(Nc2nc3ccccc3s2)[nH]c(=O)c2ccccc12` reads 90.7%.
